# Hits are enriched below; roughly 11% of the tested compounds scored in any of these assays.
# GoLoco inh red: RGS12 GoLoco-Gai1 interaction inhibition; Potency, µM (series often up to 61.6 µM), hits mostly inhibitors; hit rate 0.44% among 230,000; P63096; Gai1:RGS12 GoLoco peptide FP, rhodamine, 10 min; active = well fitted inhibition curve with a large enough effect, not every such curve was filed as active; inactive = no such curve, though single readings can be large or run the other way; also: nearly all actives have a fitted effect of over 30% in size
# HTT cytoprotect: cytoprotection in Huntington HTT-Q103 PC12 cell model; PC12 HTT-Q103 induced, cytoprotection, ATP luminescence, 40 h; Potency, µM (titrated, usually from 56.4 µM), hits mostly activators; hit rate 0.14% among 230,000; AID 1471; also: nearly all actives have a fitted effect of over 45% in size
#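 Compounds added alongside 100 nM tebufenozide, which induces toxic Q103 huntingtin exon 1-GFP in stable PC12 cells; surviving cells quantified by luminescent ATP measurement. Medium: phenol red-free DMEM, 5% equine and 5% calf serum.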
# ALDH1A1 inh: inhibitors of human aldehyde dehydrogenase 1A1. AID 1030. hit rate 7.3% among 220,000. Potency, µM (highest dose often 75.3 µM), hits mostly inhibitors. Purified ALDH1A1, NADH fluorescence, propionaldehyde substrate; active = well fitted inhibition curve with a large enough effect, not every such curve was filed as active; inconclusive = small, poorly fitted or top-dose-only effect, or another doubt; inactive = no such curve, though single readings can be large or run the other way
# Target sequence (P00352 whole entry, looked up): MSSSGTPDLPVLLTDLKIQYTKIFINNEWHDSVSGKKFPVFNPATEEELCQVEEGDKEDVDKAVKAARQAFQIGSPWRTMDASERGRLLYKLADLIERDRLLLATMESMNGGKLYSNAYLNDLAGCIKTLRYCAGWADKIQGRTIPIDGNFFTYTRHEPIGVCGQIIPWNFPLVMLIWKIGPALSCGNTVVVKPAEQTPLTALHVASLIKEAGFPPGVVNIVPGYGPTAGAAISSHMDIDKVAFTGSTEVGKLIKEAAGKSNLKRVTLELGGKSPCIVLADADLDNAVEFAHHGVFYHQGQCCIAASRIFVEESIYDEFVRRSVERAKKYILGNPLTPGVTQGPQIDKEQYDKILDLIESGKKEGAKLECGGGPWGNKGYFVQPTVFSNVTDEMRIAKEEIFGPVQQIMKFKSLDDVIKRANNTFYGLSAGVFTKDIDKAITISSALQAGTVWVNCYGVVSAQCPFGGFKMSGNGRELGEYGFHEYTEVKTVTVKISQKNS
# HttQ103 aggreg: inhibitors of mutant huntingtin aggregate formation in PC12 cells. PC12 HttQ103-GFP aggregates, Acumen cytometry, 40 h. hit rate 1.1% among 220,000. Potency, µM (top dose mostly 46.1 µM), usual class: inhibitors. AID 1688; also: nearly all actives have a fitted effect of over 60% in size
#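 Steps: seed 1500 PC12 HTTQ103-GFP cells/well; add tebufenozide, 100 nM final; add compound titration; add ATPLite reagent; quantify GFP aggregates by laser scanning cytometry.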
# PNC inhibitor: perinucleolar compartment assembly inhibition; PC3M PTB-GFP, PNC prevalence imaging, 16 h; active compounds read low; activity change (PNC), negative = inhibition, % at 10 µM; hit rate 3.1% among 140,000; AID 2417;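 active = readout at or below -70, meaning at least 70% loss of cells showing the perinucleolar compartment, a nuclear body marking cancer cells; inconclusive = readout between -30 and a set limit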
#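 PC3M cells stably expressing PTB-GFP, 750–1000 cells/well, treated 16 h at 37 °C with compound (23 nl of library stock), in duplicate. After paraformaldehyde fixation and Hoechst stain, imaged at 20x; PNC prevalence scored by image analysis.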
# HPGD inh: inhibitors of human 15-hydroxyprostaglandin dehydrogenase (HPGD); purified HPGD, NADH fluorescence kinetic, PGE2 substrate; Potency, µM, usual class: inhibitors; hit rate 4.3% among 150,000; active = well fitted inhibition curve with a large enough effect, not every such curve was filed as active; inconclusive = small, poorly fitted or top-dose-only effect, or another doubt; inactive = no such curve, though single readings can be large or run the other way
#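 NADH formation kinetics: reaction with 30 uM PGE2 and 1 mM NAD+ (final), 20 nM enzyme, Tris-HCl pH 8 with Tween 20, after 15 min compound preincubation at room temperature. Fluorescence change, last versus first of five reads.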
# A number is an active result; - = inactive; ? = inconclusive; . = not tested or not shown; [ ] = remark or other dose. Unless noted, calls follow the shape of the dose curve; as a rule, active = well fitted curve in the direction sought with a large enough effect; inconclusive = small, poorly fitted or top-dose-only effect, or another doubt; inactive = no such curve, though single readings can be large; an effect the other way counts as inactive or inconclusive.
SMILES,GoLoco inh red,HTT cytoprotect,ALDH1A1 inh,HttQ103 aggreg,PNC inhibitor,HPGD inh
NS(=O)(=O)c1ccc(NC(=O)/C=C/c2ccco2)cc1,-,.,24µM,-,.,.
O=C(OC(C(=O)NC1CCCC1)c1ccccc1F)c1ccco1 (stereo not given),-,-,-,-,-139.2,-
COc1ccc(N2CCN(C(c3cc4cc(C)ccc4[nH]c3=O)c3nnnn3Cc3ccccc3)CC2)cc1 (stereo not given),-,-[10 µM],14.1µM,-,?,-
COc1cc(/C=N/NC(=O)c2ccc(CN3C(=O)c4cccc5cccc3c45)cc2)cc(OC)c1O,-,-[10 µM],.,-[9.22 µM],.,.
CCOC(=O)C1=NN(c2ccccc2)C(=O)C1,-,-[10 µM],.,-[9.22 µM],.,.
CCC(Oc1ccccc1)C(=O)Nc1ccccn1 (stereo not given),-,-,2.8µM,-,-,-
COc1ccc(CNC(=O)CSc2nnc3c(Cl)cc(C(F)(F)F)cn23)cc1OC,-,-[10 µM],-,-,-,-
COc1ccc(C(C)=O)cc1COC(=O)c1cnc(Cl)c(Cl)c1,-,-,1.4µM,-,.,.
CCNc1nc(N)nc(Oc2ccc(OCCOc3ccc(Cl)cc3Cl)nn2)n1,-,-[0.074 µM],-,-,?,1µM
CCC(Oc1ccccc1)C(=O)Nc1ccsc1C(=O)OC (stereo not given),-,-[10 µM],14µM,-,-,?
COc1ccc(C(C)=O)cc1COc1ccc(F)cc1,-,-,?,-[9.22 µM],.,.
Cc1[nH]n(-c2ccccc2)c(=O)c1C(c1cccc([N+](=O)[O-])c1)c1c(C)[nH]n(-c2ccccc2)c1=O,-,-[10 µM],?,-,-,31.6µM
CC(C)n1cnc2c(N(C)c3ccccc3)nc(N(CCN(C)C)Cc3ccccc3)nc21,-,-[10 µM],.,-[9.22 µM],.,.
COc1ccc(Oc2ncc3nc(C)c(=O)n(CCC#N)c3n2)cc1,-,-,?,.,.,-
O=C(CSc1cccs1)Nc1cccc2ccccc12,-,-[10 µM],-,-,?,-
Cc1ccc(Nc2cc(=O)oc3ccccc23)c(C)c1,-,-,-,-,-,-
O=[N+]([O-])c1cc(S(=O)(=O)N2CCCCCC2)ccc1Cl,-,.,-,.,.,.
Cc1ccccc1-c1nc2ccccc2c(=O)n1/N=C/c1ccccc1[N+](=O)[O-],-,-,14µM,-,-,22µM
COc1ccc(C2CC(c3c(-c4ccccc4)c4cc(Cl)ccc4[nH]c3=O)=NN2C(=O)CCC(=O)O)cc1 (stereo not given),-,-[10 µM],?,-[9.22 µM],.,.
CCC1=NN=C(c2ccc(F)cc2)C(c2c[nH]c3ccccc23)N1O (stereo not given),-,-[10 µM],?,-,-100,-
Cc1onc(-c2ccccc2Cl)c1C(=O)Nc1cccnc1,-,-[10 µM],22µM,-,?,-
CCN1/C(=C/C=C/c2oc3ccc4ccccc4c3[n+]2CC)Oc2ccc3ccccc3c21,-,-[10 µM],-,0.89µM,.,.
O=C(Cn1ncc(Cl)c(Cl)c1=O)NCC1CCCCC1,-,.,22µM,?,?,-
CCN(CC)c1ccc(NC(=O)COc2ccccc2C#N)cc1S(=O)(=O)Nc1ccccc1OC,-,-[10 µM],-,-,-,3.5µM
O=C(CCl)Nc1ccccc1Sc1ccccc1,-,-,3.98µM,-[9.22 µM],?,-
SMILES,GoLoco inh red,HTT cytoprotect,ALDH1A1 inh,HttQ103 aggreg,PNC inhibitor,HPGD inh
COC(=O)c1ccccc1NC(=O)CSc1nc(-c2ccco2)cc(C(F)(F)F)n1,-,-[10 µM],-,-,-82,-
CCSC1(SCC)N=C(N)C2(C#N)C(c3ccccc3)NC3=C(CCC3)C12C#N (stereo not given),-,?,-,-,?,-
CCC(OC(=O)CN1C(=O)C(=O)c2ccccc21)C(=O)Nc1ccc(S(N)(=O)=O)cc1 (stereo not given),-,-,0.089µM,-,.,.
Cc1ccc(S(=O)(=O)N2CCN(C(=O)c3cccs3)CC2)c(C)c1,-,-,-,?,.,.
O=C(CCC1COc2ccccc2O1)NCC1COc2ccccc2O1 (stereo not given),-,-[0.074 µM],-,-,-100,-
O=C(Nc1ccc(F)cc1)c1nc2c(nnn2Cc2cccc3ccccc23)c(=O)[nH]1,-,-[10 µM],.,-[9.22 µM],.,.
